Cardiac RTF inh: cardiac RTF calcium desensitization | P19429+P45379 | IANBD-labeled cardiac RTF, Ca2+ fluorescence | inhibition, % at 7.15 µM | 340,000 compounds, 0.12% hits;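 active = inhibition above the mean inhibition of all tested compounds plus 3 SD, cut at about 17% in these data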;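 also: assay run at fixed EC70 calcium of 1.6 mM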
CRFR2-BP antag: CRF-BP/CRF-R2 complex antagonism; inhibition, % at 11.8 µM; HEK293 CRF-R2/CRF-BP, CRF-induced calcium fluorescence; 350,000 compounds, 0.59% hits; AID 588475;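 active = inhibition of the ligand-induced calcium signal above about 50% at the single tested concentration, limit read from the data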
Myeloid diff 2: myeloid differentiation induction; ER-HoxA9 myeloid progenitors, lysozyme-GFP differentiation, flow cytometry; calls only at 10 µM; 360,000 compounds, 1% hits; AID 624256;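 active = normalized GFP-positive differentiation at or above the plate's own cutoff, the solvent-only control mean plus 3 SD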;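 also: cells exposed to compound for four days before flow analysis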
RTF Ca sens act: cardiac RTF calcium sensitization; P19429+P45379; IANBD-labeled TnC RTF fluorescence at EC20 calcium; 0% EC20 calcium, 100% full calcium; activation, % at 7.2 µM; 340,000 compounds, 0.24% hits; AID 493008;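 active = activation above the mean over all tested compounds plus 3 SD, cut at about 30% in these data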;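 also: rise in fluorescence read as greater calcium sensitivity of cardiac thin filaments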
CRFR2-BP ag: CRF-BP/CRF-R2 complex agonism | HEK293 CRF-R2/CRF-BP, calcium dye fluorescence (FLIPR); percent of saturating CRF peptide response | activation, % at 13.2 µM | 350,000 compounds, 0.46% hits | AID 588473;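 active = activation of at least 50%, plus an integration ratio under a set limit after plate pattern correction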;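 also: plate controls were neutral control wells without compound for no effect and CRF at EC100 for full effect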
RTF Ca inh conf: confirmation of inhibitors of cardiac thin filament calcium sensitivity; shares compounds with Cardiac RTF inh; reconstituted cardiac thin filaments, calcium sensitivity fluorescence; inhibition, % at 7.15 µM; 360 compounds, 8% hits; AID 504635; in the data active = inhibition above about 18%
* = called active by the depositor. Hits are enriched below; roughly 2.2% of the tested compounds scored in any of these assays.

`CCCNC(=O)C1(C)CCCN(C(=O)COCc2ccccc2)C1` (stereo not drawn) gave Myeloid diff 2 inactive.
O=C(Nc1ccncc1)C1CCN(S(=O)(=O)c2ccc(Cl)c(C(F)(F)F)c2)CC1 was read as Cardiac RTF inh -4, CRFR2-BP antag -7, Myeloid diff 2 inactive, RTF Ca sens act -2 and CRFR2-BP ag 0.
Screening CC(=O)C1=C(C)NC(SCC(=O)c2ccc(F)cc2)=C(C#N)C1CC(C)C (stereo not drawn) returned Cardiac RTF inh 19*, CRFR2-BP antag -3, Myeloid diff 2 inactive, RTF Ca sens act 4, CRFR2-BP ag -1 and RTF Ca inh conf -1.
Screening COc1ccc(N2C(=O)CSC2c2ccccc2[N+](=O)[O-])cc1 (stereo not drawn) returned Cardiac RTF inh 19*, CRFR2-BP antag 12, Myeloid diff 2 inactive, RTF Ca sens act 0, CRFR2-BP ag -3 and RTF Ca inh conf 1.
For O=C(NCC(c1cccs1)N1CCOCC1)c1ccc([N+](=O)[O-])cc1 (stereo not drawn) the results were Cardiac RTF inh 17*, CRFR2-BP antag 11, Myeloid diff 2 inactive, RTF Ca sens act -5, CRFR2-BP ag -1 and RTF Ca inh conf -3.
Cc1cccc[n+]1CC(=O)/C=C1\N(C)c2ccccc2C1(C)C was read as Cardiac RTF inh -14, CRFR2-BP antag 6, Myeloid diff 2 inactive, RTF Ca sens act 6 and CRFR2-BP ag 1.
O=S(=O)(O)c1ccc(O)c2cc(Nc3ccccc3)ccc12 was read as Cardiac RTF inh 105*, CRFR2-BP antag 0, Myeloid diff 2 inactive, RTF Ca sens act -48, CRFR2-BP ag 0 and RTF Ca inh conf 50*.
For COCCn1c(SCC(=O)Nc2cc(C)cc(C)c2)nc2ccccc2c1=O the results were Cardiac RTF inh 6, CRFR2-BP antag -3, Myeloid diff 2 inactive, RTF Ca sens act -3 and CRFR2-BP ag -3.
CC(C)(C)C(=O)NC(n1cnc2c(N3CCOCC3)ncnc21)C(Cl)(Cl)Cl (stereo not drawn) was read as Cardiac RTF inh 19*, CRFR2-BP antag -1, Myeloid diff 2 inactive, RTF Ca sens act 1, CRFR2-BP ag 4 and RTF Ca inh conf -9.
For CC(C(=O)Nc1ccncc1)(c1ccccc1)c1ccccc1 the results were Cardiac RTF inh -1, CRFR2-BP antag 4, Myeloid diff 2 inactive, RTF Ca sens act -2 and CRFR2-BP ag 2.
`O=C(O)C1Nc2c(Cl)cc(Cl)cc2C2C=CCC12` (stereo not drawn) gave Cardiac RTF inh 55*, CRFR2-BP antag 4, Myeloid diff 2 inactive, RTF Ca sens act -40, CRFR2-BP ag 3 and RTF Ca inh conf 7.
O=C(CSc1ccc(Cl)cc1)N1N=CCC1c1ccccc1 (stereo not drawn) was read as Cardiac RTF inh 2, CRFR2-BP antag -3, Myeloid diff 2 inactive, RTF Ca sens act 4 and CRFR2-BP ag -2.
Screening COc1ccccc1Nc1ccc2c(O)cc(S(=O)(=O)O)cc2c1 returned Cardiac RTF inh 18*, CRFR2-BP antag 7, Myeloid diff 2 inactive, RTF Ca sens act -24, CRFR2-BP ag 0 and RTF Ca inh conf 4.
For CCOC(=O)CNC(=O)c1c(C)nn(-c2ccccc2)c1Cl the results were Cardiac RTF inh 18*, CRFR2-BP antag 12, Myeloid diff 2 inactive, RTF Ca sens act -1, CRFR2-BP ag 8 and RTF Ca inh conf -2.
For CCOC(=O)c1c(C=O)c(C)n(Cc2ccccc2Cl)c1C the results were Cardiac RTF inh 18*, CRFR2-BP antag 42, Myeloid diff 2 inactive, RTF Ca sens act 1, CRFR2-BP ag 0 and RTF Ca inh conf -3.
CCOC(=O)c1ccc(NC(=S)N(CCCN2CCN(CC)CC2)Cc2cccs2)cc1 was read as Cardiac RTF inh 17*, CRFR2-BP antag -7, Myeloid diff 2 inactive, RTF Ca sens act -4, CRFR2-BP ag 0 and RTF Ca inh conf -2.
For NS(=O)(=O)c1cccc(C(=O)NC2CCSc3ccccc32)c1 (stereo not drawn) the results were Cardiac RTF inh -17, CRFR2-BP antag 1, Myeloid diff 2 inconclusive, RTF Ca sens act -1 and CRFR2-BP ag 1.
For CN(N)C(=S)Nc1ccc(Cl)cc1 the results were Cardiac RTF inh 18*, CRFR2-BP antag -7, Myeloid diff 2 inactive, RTF Ca sens act 3, CRFR2-BP ag 1 and RTF Ca inh conf -3.
Screening Cc1cc(NC(=O)CN2CCN(c3ncccn3)CC2)no1 returned Cardiac RTF inh 21*, CRFR2-BP antag 7, Myeloid diff 2 inactive, RTF Ca sens act 1, CRFR2-BP ag -1 and RTF Ca inh conf -2.
